# Assay results: PubChem BioAssay (NCATS)
# Unmarked numbers belong to inactive results. Records with an inconclusive call do not appear. The source made the active and inactive calls. Unless noted, calls follow the shape of the dose curve; as a rule, active = well fitted curve in either direction with a large enough effect (not every such curve was filed as active); inconclusive = small, poorly fitted or top-dose-only effect, or another doubt; inactive = flat fitted curve, though single readings scatter.
# Experiments:
# [1] = target: Lysosomal acid glucosylceramidase (Homo sapiens) (UniProt P04062); test: Glucocerebrosidase-p2 (AID 348; in the data active = potency below about 10 µM; also: potency is read from the fitted curve at half-maximal effect); conditions: purified GBA, blue fluorogenic substrate, 40 min
# Sequence of Lysosomal acid glucosylceramidase (Homo sapiens) (P04062 whole entry, looked up): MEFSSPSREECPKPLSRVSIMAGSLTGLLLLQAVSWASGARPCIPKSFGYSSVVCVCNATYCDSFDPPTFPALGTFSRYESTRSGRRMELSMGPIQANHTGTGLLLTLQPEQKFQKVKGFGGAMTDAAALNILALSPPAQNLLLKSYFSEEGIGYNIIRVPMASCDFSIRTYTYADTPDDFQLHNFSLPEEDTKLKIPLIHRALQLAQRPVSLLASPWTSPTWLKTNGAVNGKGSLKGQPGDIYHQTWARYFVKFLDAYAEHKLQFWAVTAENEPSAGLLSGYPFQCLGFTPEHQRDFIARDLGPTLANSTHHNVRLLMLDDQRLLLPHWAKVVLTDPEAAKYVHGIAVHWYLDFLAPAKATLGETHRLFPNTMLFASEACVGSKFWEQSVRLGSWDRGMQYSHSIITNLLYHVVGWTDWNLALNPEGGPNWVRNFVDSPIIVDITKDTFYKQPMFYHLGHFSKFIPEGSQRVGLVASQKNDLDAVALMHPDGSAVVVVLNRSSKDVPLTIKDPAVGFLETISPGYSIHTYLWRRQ
# Procedure, shortened: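 Compounds titrated from 0.6 nM upwards against 0.2 nM enzyme in pH 5.9 citric acid/KH2PO4, taurocholate, tween-20; blue fluorogenic substrate 80 uM, 40 min room temperature, stopped and read Ex 365/Em 440 for AC50.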
# [2] = target: Cytochrome P450 1A2 (Homo sapiens) (UniProt P05177); test: p450-cyp1a2 (AID 410; calls by dose curve; also: potency is read from the fitted curve at half-maximal effect;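 as to activity change, negative = inhibition: -100% = full effect of reference inhibitor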); conditions: recombinant CYP1A2, luciferin-ME demethylation, luminescence; series mostly up to 11.4 µM
# Sequence of Cytochrome P450 1A2 (Homo sapiens) (P05177 whole entry, looked up): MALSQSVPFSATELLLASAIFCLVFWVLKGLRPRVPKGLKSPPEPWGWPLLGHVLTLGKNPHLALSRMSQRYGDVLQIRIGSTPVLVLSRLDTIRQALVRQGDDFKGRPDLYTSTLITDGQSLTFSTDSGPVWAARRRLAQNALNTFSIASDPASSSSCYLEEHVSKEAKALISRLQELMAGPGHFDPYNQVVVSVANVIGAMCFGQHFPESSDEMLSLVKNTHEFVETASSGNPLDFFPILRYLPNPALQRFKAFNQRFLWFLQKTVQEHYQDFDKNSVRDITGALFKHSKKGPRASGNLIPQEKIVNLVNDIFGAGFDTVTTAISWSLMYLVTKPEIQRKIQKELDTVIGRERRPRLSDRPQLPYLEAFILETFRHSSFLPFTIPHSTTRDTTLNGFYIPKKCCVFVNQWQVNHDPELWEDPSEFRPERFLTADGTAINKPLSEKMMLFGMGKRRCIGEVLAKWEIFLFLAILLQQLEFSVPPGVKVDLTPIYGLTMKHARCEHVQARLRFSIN
# Procedure, shortened: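 Inhibition was calculated relative to 57 uM furafylline (full inhibition). The reaction used human CYP1A2 at 20nM with Luciferin-ME at its Km, 100uM, driven by an NADPH-regenerating system for 60 min at room temperature.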
# [3] = target: Glucocorticoid receptor (Homo sapiens) (UniProt P04150); test: GR-GFP Redistribution (AID 450;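 active = compounds whose dose series gives a full or clear partial fitted curve of increased nuclear translocation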; also: potency is read from the fitted curve at half-maximal effect); conditions: U2OS GR-GFP nuclear translocation, laser cytometry, 2 h
# Sequence of Glucocorticoid receptor (Homo sapiens) (P04150 whole entry, looked up, the tested form may be a part): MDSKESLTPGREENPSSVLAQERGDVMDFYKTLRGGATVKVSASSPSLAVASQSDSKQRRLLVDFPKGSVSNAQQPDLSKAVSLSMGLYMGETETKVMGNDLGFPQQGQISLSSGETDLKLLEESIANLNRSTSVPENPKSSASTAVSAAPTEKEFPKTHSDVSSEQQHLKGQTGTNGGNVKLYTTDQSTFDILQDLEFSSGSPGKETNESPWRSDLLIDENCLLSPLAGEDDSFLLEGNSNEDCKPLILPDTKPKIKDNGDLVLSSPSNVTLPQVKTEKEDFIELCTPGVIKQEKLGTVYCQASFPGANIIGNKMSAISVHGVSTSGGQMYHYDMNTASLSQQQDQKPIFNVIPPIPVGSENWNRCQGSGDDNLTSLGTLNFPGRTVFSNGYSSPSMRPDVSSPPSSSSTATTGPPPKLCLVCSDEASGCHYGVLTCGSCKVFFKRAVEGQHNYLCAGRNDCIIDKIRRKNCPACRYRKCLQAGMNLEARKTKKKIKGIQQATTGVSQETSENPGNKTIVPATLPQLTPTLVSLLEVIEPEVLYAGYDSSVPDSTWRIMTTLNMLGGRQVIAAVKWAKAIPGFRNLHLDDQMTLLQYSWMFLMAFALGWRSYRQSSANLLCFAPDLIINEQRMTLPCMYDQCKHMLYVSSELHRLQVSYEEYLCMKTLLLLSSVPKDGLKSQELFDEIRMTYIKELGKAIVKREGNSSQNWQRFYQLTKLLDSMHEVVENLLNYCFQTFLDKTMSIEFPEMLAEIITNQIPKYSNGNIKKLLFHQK
# [4] = target: Glucocorticoid receptor (Homo sapiens) (UniProt P04150); test: GR-EFC Redistribution (AID 451; calls by dose curve; also: potency is read from the fitted curve at half-maximal effect); conditions: CHO-K1 GR-EFC translocation, beta-gal luminescence, 2 h
# Procedure, shortened: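 CHO-K1 cells stably expressing nuclear-localized β-gal enzyme acceptor and GR fused C-terminally to the enzyme donor fragment; ligand-driven nuclear translocation restores β-gal by complementation. Compounds titrated up to 46 uM final, 2 h at 37 °C; luminescence read.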
# [5] = target: Mitogen-activated protein kinase 10 (Mus musculus) (UniProt Q61831); test: JNK3 AlphaScreen Assay (AID 530); conditions: JNK3 lysate, c-Jun phosphorylation; series mostly up to 11.4 µM;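 also: kinase came from lysate of stimulated human HepG2 cells; signal reports phosphorylation of biotinylated GST-cJun 1-79 at Ser73 with 10 µM ATP; % is scaled to controls: 0 for no effect and ±100 for the full control effect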
# Procedure, shortened: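 JNK3 came from HepG2 lysates pre-activated with IL-1beta and TNF-alpha and phosphorylated biotinylated GST-cJun (1-79) at 10 uM ATP, pH 7.6, room temperature. Compounds were titrated. AlphaScreen signal used anti-phospho-cJun (Ser73) antibody.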
# [6] = target: 3',5'-cyclic-AMP phosphodiesterase 4B (Homo sapiens) (UniProt Q07343); test: qHTS Assay for Inhibitors of PDE-IV (AID 607; active = well fitted activation curve with a large enough effect in the main read-out, with a control signal flat, not every such curve was filed as active; also: % of control where 0% means no effect); conditions: HEK293 ACTOne CNG channel cells, membrane potential fluorescence; series mostly up to 22.9 µM
# Sequence of 3',5'-cyclic-AMP phosphodiesterase 4B (Homo sapiens) (Q07343 whole entry, looked up): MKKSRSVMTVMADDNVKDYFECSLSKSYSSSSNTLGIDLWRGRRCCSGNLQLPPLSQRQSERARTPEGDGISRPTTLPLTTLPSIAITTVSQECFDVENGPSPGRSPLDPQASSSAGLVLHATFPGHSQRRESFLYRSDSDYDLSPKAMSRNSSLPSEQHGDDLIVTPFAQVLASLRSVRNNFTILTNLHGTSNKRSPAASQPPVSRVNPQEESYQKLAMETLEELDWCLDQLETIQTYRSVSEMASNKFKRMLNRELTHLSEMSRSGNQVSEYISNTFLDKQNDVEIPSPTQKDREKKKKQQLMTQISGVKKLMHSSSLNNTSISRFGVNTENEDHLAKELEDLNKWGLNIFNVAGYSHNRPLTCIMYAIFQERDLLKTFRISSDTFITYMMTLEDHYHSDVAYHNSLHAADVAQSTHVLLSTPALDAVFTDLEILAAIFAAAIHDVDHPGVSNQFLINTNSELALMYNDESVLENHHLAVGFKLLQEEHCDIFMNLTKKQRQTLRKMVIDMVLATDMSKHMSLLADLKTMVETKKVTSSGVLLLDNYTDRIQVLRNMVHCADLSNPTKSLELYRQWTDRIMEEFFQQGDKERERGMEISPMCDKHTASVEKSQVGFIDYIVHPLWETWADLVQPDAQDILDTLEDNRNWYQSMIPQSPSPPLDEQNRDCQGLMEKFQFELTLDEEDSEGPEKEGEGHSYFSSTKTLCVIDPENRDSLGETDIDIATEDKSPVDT
# Procedure, shortened: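 The readout is membrane depolarisation from a cAMP-sensing CNG channel, detected with a potential dye at ex 535/em 590. Cells were HEK293-derived (endogenous PDE-IV) at 1000 cells/well, titrated up to 22.9 uM final.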
# [7] = target: Cytochrome P450 3A4 (Homo sapiens) (UniProt P08684); test: qHTS Assay for Inhibitors and Substrates of Cytochrome P450 3A4 (AID 884; active = well fitted curve in the direction sought with a large enough effect; an effect the other way counts as inactive or inconclusive; also: nearly all actives have a fitted effect of over 50% in size; also: potency is read from the fitted curve at half-maximal effect; as to activity change, negative = inhibition: % is scaled to controls: 0 for no effect and ±100 for the full control effect); conditions: recombinant CYP3A4, Luciferin-PPXE luminescence; series mostly up to 57.1 µM
# Sequence of Cytochrome P450 3A4 (Homo sapiens) (P08684 whole entry, looked up): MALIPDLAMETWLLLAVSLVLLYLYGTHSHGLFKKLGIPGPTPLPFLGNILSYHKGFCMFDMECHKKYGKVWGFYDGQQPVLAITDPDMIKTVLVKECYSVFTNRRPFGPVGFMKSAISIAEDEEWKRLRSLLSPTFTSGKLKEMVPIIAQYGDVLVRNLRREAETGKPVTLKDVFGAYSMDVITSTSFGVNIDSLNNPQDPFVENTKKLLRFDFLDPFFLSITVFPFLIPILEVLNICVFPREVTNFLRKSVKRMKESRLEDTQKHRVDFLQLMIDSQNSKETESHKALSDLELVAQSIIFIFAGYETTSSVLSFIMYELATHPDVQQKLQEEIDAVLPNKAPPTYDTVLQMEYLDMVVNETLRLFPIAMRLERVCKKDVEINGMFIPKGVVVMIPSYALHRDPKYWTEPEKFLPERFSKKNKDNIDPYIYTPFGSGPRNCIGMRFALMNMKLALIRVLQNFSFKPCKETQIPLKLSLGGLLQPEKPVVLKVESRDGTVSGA
# Procedure, shortened: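 20 nM human CYP3A4 with 25 uM Luciferin-PPXE (at KM) in 200 mM KPO4, preincubated 10 min with compound; NADPH regeneration started a 60 min RT reaction. Luciferin detected by luminescence, normalized to 57 uM ketoconazole as full inhibition.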
# [8] = qHTS Assay for Identification of Small Molecule Agonists for Hypoxia Response Element Signaling Pathway (AID 914; active = well fitted activation curve with a large enough effect in the signal ratio, with a control signal flat, not every such curve was filed as active; the % refers to the signal ratio; also: potency is read from the fitted curve at half-maximal effect); conditions: ME-180 HRE-bla reporter, beta-lactamase ratio, CoCl2, 17 h; activation: stronger effect = higher value
# Procedure, shortened: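 ME-180 cells carrying an HRE-driven beta-lactamase reporter were treated with compounds in a titration series plus an EC50 level of CoCl2 for 17 h at 37 degrees Celsius; CCF4 readout as the 460nm/530nm ratio gave AC50 values.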
# [9] = NFAT Signaling Pathway (AID 444); conditions: Jurkat NFAT-bla M1, carbachol, beta-lactamase ratio, 5 h; at 7.69 µM (top of the series) unless noted;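 also: carbachol stimulus at about its EC50 of 1 µM final; % is scaled to controls: 0 for no effect and ±100 for the full control effect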
# Procedure, shortened: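 Jurkat cells carrying an NFAT-driven β-lactamase reporter and co-transfected muscarinic M1 receptor were treated with compound plus carbachol (1 uM final, an EC50 level) for 5 h at 37 °C. CCF4 loading followed for 1 h at RT; 460/530 nm ratio gave %activity.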
# [10] = Stat Signaling Pathway (AID 446); conditions: ME-180 SIE beta-lactamase reporter, IL-6 stimulated, 5 h; at 7.69 µM (top of the series) unless noted;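 also: ME-180 cervical cancer cells given 40 pM IL-6 alongside compound; SIE-controlled beta-lactamase reporter measured as 460/530 nm FRET emission ratio; % is scaled to controls: 0 for no effect and ±100 for the full control effect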
# Procedure, shortened: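 Screening format detects activators and inhibitors alike: ME-180 SIE-bla cells stimulated at 40 pM IL-6 for 5 hrs with compound, then dual-emission beta-lactamase read at 405 nm excitation.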
# [11] = target: Cytochrome P450 2C9 (Homo sapiens) (UniProt P11712); test: qHTS Assay for Inhibitors and Substrates of Cytochrome P450 2C9 (AID 883; active = well fitted curve in the direction sought with a large enough effect; an effect the other way counts as inactive or inconclusive; also: potency is read from the fitted curve at half-maximal effect; nearly all actives have a fitted effect of over 60% in size); conditions: recombinant CYP2C9, luciferin-H luminescence, 60 min; series mostly up to 11.4 µM
# Sequence of Cytochrome P450 2C9 (Homo sapiens) (P11712 whole entry, looked up): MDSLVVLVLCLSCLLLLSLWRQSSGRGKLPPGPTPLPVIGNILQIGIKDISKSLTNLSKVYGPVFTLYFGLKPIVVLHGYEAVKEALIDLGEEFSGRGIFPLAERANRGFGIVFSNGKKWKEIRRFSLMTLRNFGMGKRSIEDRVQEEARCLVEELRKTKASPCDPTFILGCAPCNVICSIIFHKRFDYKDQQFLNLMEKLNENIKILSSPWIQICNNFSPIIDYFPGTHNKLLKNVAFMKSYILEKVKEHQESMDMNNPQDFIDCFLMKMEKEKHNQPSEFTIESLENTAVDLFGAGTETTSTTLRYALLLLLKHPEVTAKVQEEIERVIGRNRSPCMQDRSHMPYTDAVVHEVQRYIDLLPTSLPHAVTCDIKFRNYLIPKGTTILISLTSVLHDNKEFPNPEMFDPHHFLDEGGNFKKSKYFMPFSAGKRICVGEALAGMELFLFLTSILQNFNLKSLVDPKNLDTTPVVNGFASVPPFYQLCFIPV
# Procedure, shortened: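 Human CYP2C9 (10nM) hydroxylated Luciferin-H (100uM, at its KM) to luciferin in 25mM KPO4. Compound was preincubated 10 min at 37C, then NADPH regeneration started a 60 min reaction at 37C. Luminescence was read after detection reagent, normalized to 57uM sulphaphenazole.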
# [12] = target: Cytochrome P450 3A4 (Homo sapiens) (UniProt P08684); test: qHTS Assay for Activators of Cytochrome P450 3A4 (AID 885; active = well fitted curve in the direction sought with a large enough effect; an effect the other way counts as inactive or inconclusive; also: nearly all actives have a fitted effect of over 65% in size); conditions: recombinant CYP3A4, Luciferin-PPXE luminescence, 60 min; series mostly up to 11.4 µM
# Procedure, shortened: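 Steps: enzyme/substrate mix dispensed; compound added, 10 min RT; NADPH regeneration solution added, 60 min RT; luciferin detection buffer stops reaction; 20 min later luminescence measured.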
# [13] = target: Cytochrome P450 2D6 (Homo sapiens) (UniProt P10635); test: qHTS Assay for Inhibitors and Substrates of Cytochrome P450 2D6 (AID 891; active = well fitted curve in the direction sought with a large enough effect; an effect the other way counts as inactive or inconclusive; also: potency is read from the fitted curve at half-maximal effect; nearly all actives have a fitted effect of over 60% in size); conditions: recombinant CYP2D6, luciferin-ME EGE luminescence; series mostly up to 11.4 µM
# Sequence of Cytochrome P450 2D6 (Homo sapiens) (P10635 whole entry, looked up): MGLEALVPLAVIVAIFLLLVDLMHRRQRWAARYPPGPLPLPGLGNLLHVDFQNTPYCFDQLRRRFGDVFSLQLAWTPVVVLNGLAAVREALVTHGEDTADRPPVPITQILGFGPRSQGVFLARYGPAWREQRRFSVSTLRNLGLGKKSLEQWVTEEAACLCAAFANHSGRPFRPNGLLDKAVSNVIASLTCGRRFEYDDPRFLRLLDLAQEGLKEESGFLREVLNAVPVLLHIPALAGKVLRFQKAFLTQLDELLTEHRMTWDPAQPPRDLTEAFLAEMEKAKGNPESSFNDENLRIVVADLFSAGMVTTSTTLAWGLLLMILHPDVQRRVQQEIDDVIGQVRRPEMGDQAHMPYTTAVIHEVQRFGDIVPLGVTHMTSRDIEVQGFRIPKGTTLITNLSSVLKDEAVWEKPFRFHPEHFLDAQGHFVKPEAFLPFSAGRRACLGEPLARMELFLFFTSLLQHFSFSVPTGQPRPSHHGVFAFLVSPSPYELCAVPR
# Procedure, shortened: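 Human CYP2D6 (5 nM) with 30 uM Luciferin-ME EGE (at Km) in 100 mM KPO4, compound preincubated 10 min, then NADPH regeneration system for 60 min at room temperature. Luciferin read by luminescence; normalized to 1.43 uM quinidine.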
# [14] = target: Cytochrome P450 2C19 (Homo sapiens) (UniProt P33261); test: qHTS Assay for Inhibitors and Substrates of Cytochrome P450 2C19 (AID 899; active = well fitted curve in the direction sought with a large enough effect; an effect the other way counts as inactive or inconclusive; also: potency is read from the fitted curve at half-maximal effect; nearly all actives have a fitted effect of over 60% in size); conditions: recombinant CYP2C19, luciferin-H EGE luminescence; series mostly up to 11.4 µM
# Sequence of Cytochrome P450 2C19 (Homo sapiens) (P33261 whole entry, looked up): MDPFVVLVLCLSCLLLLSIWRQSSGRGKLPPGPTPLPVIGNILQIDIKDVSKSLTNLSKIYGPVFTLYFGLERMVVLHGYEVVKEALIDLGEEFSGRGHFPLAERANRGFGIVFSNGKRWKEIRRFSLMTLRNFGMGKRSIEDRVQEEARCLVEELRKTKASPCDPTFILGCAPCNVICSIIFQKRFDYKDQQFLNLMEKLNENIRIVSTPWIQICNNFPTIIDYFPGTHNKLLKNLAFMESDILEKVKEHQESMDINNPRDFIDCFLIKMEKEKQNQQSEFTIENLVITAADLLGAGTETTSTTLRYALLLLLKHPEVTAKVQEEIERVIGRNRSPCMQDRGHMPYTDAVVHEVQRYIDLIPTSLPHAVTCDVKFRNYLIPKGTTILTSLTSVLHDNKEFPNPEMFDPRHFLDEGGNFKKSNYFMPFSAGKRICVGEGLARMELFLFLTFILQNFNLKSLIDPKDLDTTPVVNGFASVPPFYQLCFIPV
# Procedure, shortened: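 Human CYP2C19 (5nM) with Luciferin-H EGE at 10uM (its KM) in 50mM KPO4 was preincubated with compound for 10 min at 37C. NADPH regeneration started a 60 min 37C reaction. Luciferin was read by luminescence, normalized to 57uM ketoconazole.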
# [15] = Confirmation and Secondary Assay for Modulators of Hemoglobin Beta Chain Splicing at IVS2 654 locus (AID 910; active = well fitted curve in the direction sought with a large enough effect; an effect the other way counts as inactive or inconclusive;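 also: per-well total GFP intensity by laser scanning cytometry after 2-day treatment; % of control where 0% means no effect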); conditions: HeLa EGFP-654 splicing reporter, GFP fluorescence, 48 h; series mostly up to 38.3 µM
# Procedure, shortened: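 HeLa cells stably carrying EGFP interrupted by mutant beta-globin IVS2-654 intron (CMV-driven) were treated with compound for 2 days at 37C; corrected splicing was scored as total peak GFP intensity per well (488 nm excitation, 500-520 nm emission).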
smiles,measurement,setting,value
CN1CCN(c2ncc3nc(-c4ccc(Cl)cc4)c(=O)n(C4CC4)c3n2)CC1,Potency,[1],> 11.4 µM
same,Potency,[2],15.8 µM (active)
same,Potency,[3],> 9.22 µM
same,Potency,[4],> 46 µM
same,Potency,[5],inactive
same,Potency,[6],inactive
same,Potency,[7],inactive
same,Potency,[8],3.16 µM (active)
CN(Cc1ccccc1)Cn1ccnc1,Potency,[1],> 11.4 µM
same,"activity change, negative = inhibition",[9],-1.18%
same,"activity, negative = inhibition",[10],10.2%
same,Potency,[3],> 46 µM
same,Potency,[4],> 9.22 µM
same,Potency,[5],inactive
same,Potency,[6],inactive
same,Potency,[11],2.51 µM (active)
same,Potency,[12],inactive
same,Potency,[13],0.794 µM (active)
same,Potency,[14],2 µM (active)
O=C1C(Cl)=C(Nc2ccc(S(=O)(=O)Nc3ccccn3)cc2)C(=O)c2ccccc21,Potency,[1],> 11.4 µM
same,Potency,[2],3.16 µM (active)
same,Potency,[3],> 46 µM
same,Potency,[4],> 9.22 µM
same,Potency,[5],inactive
same,Potency,[6],inactive
same,Potency,[11],2 µM (active)
same,Potency,[13],3.16 µM (active)
same,Potency,[14],0.794 µM (active)
FC(F)(F)c1cccc(-c2nc3nc(Cl)c(Cl)nc3[nH]2)c1,Potency,[1],> 11.4 µM
same,Potency,[2],0.398 µM (active)
same,Potency,[3],> 46 µM
same,Potency,[4],> 9.22 µM
same,Potency,[5],inactive
same,Potency,[6],inactive
same,Potency,[11],3.98 µM (active)
O=c1c(-c2ccccc2)nc2cnc(N3CCNCC3)nc2n1Cc1ccc(F)cc1,Potency,[1],> 11.4 µM
same,Potency,[2],20 µM (active)
same,Potency,[3],> 9.22 µM
same,Potency,[4],> 46 µM
same,Potency,[6],inactive
same,Potency,[7],3.16 µM (active)
same,Potency,[12],inactive
COc1ncc2nc(C)c(=O)n(C)c2n1,Potency,[1],> 11.4 µM
same,"activity change, negative = inhibition",[9],-2.54%
same,"activity, negative = inhibition",[10],-2.89%
same,Potency,[3],> 9.22 µM
same,Potency,[4],> 46 µM
same,Potency,[5],inactive
same,Potency,[6],inactive
NC(=O)N/N=C1\CC[C@H](O)C[C@@H]1CC(=O)O,Potency,[1],> 11.4 µM
same,"activity change, negative = inhibition",[9],5.67%
same,"activity, negative = inhibition",[10],0.119%
same,Potency,[3],> 46 µM
same,Potency,[4],> 9.22 µM
same,Potency,[5],inactive
same,Potency,[6],inactive
NS(=O)(=O)c1ccc(N=Nc2cc3ccccc3c(C(=O)O)c2O)cc1,Potency,[1],> 11.4 µM
same,Potency,[2],1 µM (active)
same,Potency,[3],> 46 µM
same,Potency,[4],> 9.22 µM
same,Potency,[6],inactive
S=c1nc(-c2nc(=S)[nH]c3c2CCCCCCCCCC3)c2c([nH]1)CCCCCCCCCC2,Potency,[1],> 11.4 µM
same,"activity change, negative = inhibition",[9],15.1%
same,"activity, negative = inhibition",[10],9.8%
same,Potency,[3],> 46 µM
same,Potency,[4],> 9.22 µM
same,Potency,[5],inactive
same,Potency,[6],inactive
Cc1cccc(CNc2nc(-c3cccnc3)nc3ccccc23)c1,Potency,[1],> 11.4 µM
same,Potency,[2],0.631 µM (active)
same,Potency,[3],> 46 µM
same,Potency,[4],> 46 µM
same,Potency,[5],inactive
same,Potency,[12],inactive
same,outcome,[15],inactive
Cc1ccc2nc(-c3ccc(NC(=O)c4ccc(N)cc4)c(S(=O)(=O)O)c3)sc2c1,Potency,[1],> 11.4 µM
same,"activity change, negative = inhibition",[9],12.1%
same,"activity, negative = inhibition",[10],-11.4%
same,Potency,[3],> 46 µM
same,Potency,[4],> 9.22 µM
same,Potency,[5],inactive
O=c1c(-c2ccccc2)nc2cnc(N3CCOCC3)nc2n1-c1ccccc1,Potency,[1],> 11.4 µM
same,Potency,[2],12.6 µM (active)
same,Potency,[3],> 9.22 µM
same,Potency,[4],> 46 µM
same,Potency,[6],inactive
same,Potency,[12],inactive
same,Potency,[8],3.16 µM (active)
O=C(O)c1c(-c2nccc3ccccc23)[nH]c(-c2ccccc2)c1S(=O)(=O)O,Potency,[1],> 11.4 µM
same,"activity change, negative = inhibition",[9],12%
same,"activity, negative = inhibition",[10],-1.38%
same,Potency,[3],> 46 µM
same,Potency,[5],inactive
Cc1noc(C)c1C(=O)N1CCC[C@@]2(CCN(c3cccc(-c4ccccc4)c3)C2)C1,Potency,[1],> 11.4 µM
same,"activity change, negative = inhibition",[9],-20.7%
same,"activity, negative = inhibition",[10],-22.2%
same,Potency,[4],> 46 µM
same,Potency,[5],inactive
same,Potency,[6],inactive
Nc1ccc(N=Nc2ccc(-c3ccc(O)cc3)cc2)c2ccc(S(=O)(=O)O)cc12,Potency,[1],> 11.4 µM
same,"activity change, negative = inhibition",[2],-17.8% [at 2.29 µM]
same,Potency,[3],> 46 µM
same,Potency,[4],> 9.22 µM
same,Potency,[6],inactive
Cc1cccc(Cl)c1NC[C@H](O)CN1CCN(C)CC1,Potency,[1],> 11.4 µM
same,"activity change, negative = inhibition",[9],-10.1%
same,"activity, negative = inhibition",[10],6.35%
same,Potency,[3],> 46 µM
same,Potency,[4],> 9.22 µM
same,Potency,[5],inactive
same,Potency,[6],inactive
C[C@@H](SCc1ccccc1)C(=O)O,Potency,[1],> 11.4 µM
same,"activity change, negative = inhibition",[9],12.1%
same,"activity, negative = inhibition",[10],-3.81%
same,Potency,[3],> 46 µM
same,Potency,[4],> 9.22 µM
same,Potency,[5],inactive
same,Potency,[6],inactive
CCNc1ncc2nc(CCc3ccccc3)c(=O)n(-c3ccc(OC)cc3)c2n1,Potency,[1],> 11.4 µM
same,"activity change, negative = inhibition",[9],-12.3%
same,"activity, negative = inhibition",[10],-3.89%
same,Potency,[3],> 9.22 µM
same,Potency,[4],> 46 µM
same,Potency,[5],inactive
same,Potency,[7],6.31 µM (active)
same,Potency,[12],inactive
same,Potency,[13],0.251 µM (active)
